Assay in all cases: DAPPL (digital affinity profiling via proximity ligation, sequencing); 10 mM Tris-HCl pH 7.5, 50 mM NaCl, 1 mM DTT, 4% glycerol, room temperature, 30 min; GST-TFs on glutathione beads, 16-mer random dsDNA library, 0.1% formaldehyde crosslink after washing; high values mean tight binding
What all share (settings): protein: recombinant; tags: N-terminal GST; dsDNA, one strand shown

One test addresses T1, ELK1 (Homo sapiens, UniProt P19419 1-428).
T1 sequence: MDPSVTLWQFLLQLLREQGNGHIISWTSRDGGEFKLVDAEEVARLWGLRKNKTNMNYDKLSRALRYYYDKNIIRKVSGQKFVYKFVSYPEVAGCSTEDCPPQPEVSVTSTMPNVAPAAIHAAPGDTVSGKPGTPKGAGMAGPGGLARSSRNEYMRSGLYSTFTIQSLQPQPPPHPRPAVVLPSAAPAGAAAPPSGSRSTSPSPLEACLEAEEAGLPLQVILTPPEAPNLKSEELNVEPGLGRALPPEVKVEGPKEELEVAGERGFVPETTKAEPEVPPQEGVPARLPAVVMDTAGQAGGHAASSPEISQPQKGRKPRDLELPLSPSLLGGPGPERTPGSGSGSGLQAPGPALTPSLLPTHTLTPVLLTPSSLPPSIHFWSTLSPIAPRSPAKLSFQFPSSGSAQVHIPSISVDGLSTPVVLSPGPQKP
An outline of the steps: (§1)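 Sequencing on an Illumina NextSeq500 followed washing, crosslinking with 0.1% formaldehyde, proximity ligation (BsaI/T4 ligase, 1 h, 37 °C) and PCR amplification of pools that had been incubated for 30 min at room temperature with 200 nmole of a random double-stranded 16-mer DNA library in Tris/NaCl/DTT/glycerol buffer. Each pool held DNA-barcoded human transcription factors, expressed in yeast as GST fusions and captured on glutathione beads, plus a tag-only sample. Binding signal is a hexamer's read frequency for a factor divided by its frequency in the tag-only sample.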

A further test has as its target T2, EHF (Homo sapiens, UniProt Q9NZC4 1-300).
T2 sequence: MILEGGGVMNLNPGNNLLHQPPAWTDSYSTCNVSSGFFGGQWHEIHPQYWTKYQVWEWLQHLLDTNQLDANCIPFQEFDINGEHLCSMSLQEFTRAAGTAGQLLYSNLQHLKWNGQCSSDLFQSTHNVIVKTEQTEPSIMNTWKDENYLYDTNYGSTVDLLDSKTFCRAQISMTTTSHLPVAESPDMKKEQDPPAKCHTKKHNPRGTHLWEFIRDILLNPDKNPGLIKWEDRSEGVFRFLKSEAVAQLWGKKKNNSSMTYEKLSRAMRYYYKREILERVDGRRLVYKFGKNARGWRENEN
An outline of the steps:
as §1

A further test has as its target SPIB (Homo sapiens, UniProt Q01892 1-262). Summed up: as §1
The target in a further test is ETV5 (Homo sapiens, UniProt P41161 1-510). An outline of the steps:
as §1

The target of the next test is T3, SPIC (Homo sapiens, UniProt Q8N5J4 1-248).
T3 sequence: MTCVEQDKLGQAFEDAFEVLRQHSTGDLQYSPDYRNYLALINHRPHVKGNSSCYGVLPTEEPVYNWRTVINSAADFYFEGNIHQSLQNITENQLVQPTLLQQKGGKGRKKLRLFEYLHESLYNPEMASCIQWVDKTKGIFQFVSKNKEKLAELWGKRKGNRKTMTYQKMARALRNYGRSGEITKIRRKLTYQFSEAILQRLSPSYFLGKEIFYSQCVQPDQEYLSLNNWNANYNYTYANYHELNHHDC
Summed up: as §1

Another test addresses T4, ELK4 (Homo sapiens, UniProt P28324-2 1-405).
T4 sequence: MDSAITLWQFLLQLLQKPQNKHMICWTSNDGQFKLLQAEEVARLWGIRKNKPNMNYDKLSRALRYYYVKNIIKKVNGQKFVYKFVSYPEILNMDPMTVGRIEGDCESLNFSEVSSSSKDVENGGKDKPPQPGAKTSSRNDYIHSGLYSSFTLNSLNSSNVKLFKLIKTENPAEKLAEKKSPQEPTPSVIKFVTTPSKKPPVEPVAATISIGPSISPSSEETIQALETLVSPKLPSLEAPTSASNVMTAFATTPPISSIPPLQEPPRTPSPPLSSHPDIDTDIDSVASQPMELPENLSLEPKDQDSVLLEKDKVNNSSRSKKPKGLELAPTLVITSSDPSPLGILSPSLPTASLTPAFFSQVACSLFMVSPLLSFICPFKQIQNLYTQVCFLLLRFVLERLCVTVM
Summed up: as §1

Another test concerns the target T5, ETV3L (Homo sapiens, UniProt Q6ZN32 1-361).
T5 sequence: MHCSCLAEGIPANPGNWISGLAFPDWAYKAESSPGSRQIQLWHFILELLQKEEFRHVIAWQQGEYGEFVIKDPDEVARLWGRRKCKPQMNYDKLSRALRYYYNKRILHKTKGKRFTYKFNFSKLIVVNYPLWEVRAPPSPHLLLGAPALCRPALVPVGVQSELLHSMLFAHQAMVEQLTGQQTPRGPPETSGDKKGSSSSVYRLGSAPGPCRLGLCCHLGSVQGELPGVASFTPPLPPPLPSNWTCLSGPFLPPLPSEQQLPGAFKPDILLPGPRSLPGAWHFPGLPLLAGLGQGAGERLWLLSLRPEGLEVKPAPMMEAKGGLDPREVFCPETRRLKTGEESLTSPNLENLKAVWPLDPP
An outline of the steps: as §1

The next test deals with T6, ETV3 (Homo sapiens, UniProt P41162-2 1-143).
T6 sequence: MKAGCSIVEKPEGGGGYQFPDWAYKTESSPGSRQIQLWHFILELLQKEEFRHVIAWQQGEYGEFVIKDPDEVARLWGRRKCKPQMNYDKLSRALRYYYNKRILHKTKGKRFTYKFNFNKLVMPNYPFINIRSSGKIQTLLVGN
Summed up:
as §1

In the next test the target is T7, GABPA (Homo sapiens, UniProt Q06546 1-454).
T7 sequence: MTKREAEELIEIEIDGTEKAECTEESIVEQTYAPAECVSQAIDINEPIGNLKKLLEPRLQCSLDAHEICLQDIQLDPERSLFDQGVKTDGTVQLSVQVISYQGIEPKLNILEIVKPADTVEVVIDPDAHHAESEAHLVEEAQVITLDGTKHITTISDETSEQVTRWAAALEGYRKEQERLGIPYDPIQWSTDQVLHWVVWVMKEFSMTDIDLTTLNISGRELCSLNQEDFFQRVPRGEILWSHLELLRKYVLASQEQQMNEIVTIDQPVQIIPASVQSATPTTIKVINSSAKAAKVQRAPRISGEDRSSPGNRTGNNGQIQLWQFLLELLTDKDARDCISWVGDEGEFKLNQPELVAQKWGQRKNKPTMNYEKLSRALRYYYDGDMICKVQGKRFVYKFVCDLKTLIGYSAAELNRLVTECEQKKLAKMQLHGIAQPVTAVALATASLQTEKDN
An outline of the steps:
as §1

Another test deals with T8, ERF (Homo sapiens, UniProt P50548 1-548).
T8 sequence: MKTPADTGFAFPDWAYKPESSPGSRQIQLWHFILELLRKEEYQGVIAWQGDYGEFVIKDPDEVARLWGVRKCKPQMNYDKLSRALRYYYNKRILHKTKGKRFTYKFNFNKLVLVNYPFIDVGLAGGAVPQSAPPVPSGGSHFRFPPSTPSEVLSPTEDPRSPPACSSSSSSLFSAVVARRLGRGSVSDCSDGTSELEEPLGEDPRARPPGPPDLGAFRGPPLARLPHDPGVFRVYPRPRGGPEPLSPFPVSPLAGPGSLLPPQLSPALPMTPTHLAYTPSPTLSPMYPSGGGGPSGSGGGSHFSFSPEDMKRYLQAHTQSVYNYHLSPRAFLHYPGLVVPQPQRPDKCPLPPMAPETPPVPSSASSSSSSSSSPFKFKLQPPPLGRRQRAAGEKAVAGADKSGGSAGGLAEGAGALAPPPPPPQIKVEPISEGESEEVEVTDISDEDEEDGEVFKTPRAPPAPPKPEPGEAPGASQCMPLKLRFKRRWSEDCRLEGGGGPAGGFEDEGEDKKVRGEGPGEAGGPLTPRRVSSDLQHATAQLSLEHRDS
An outline of the steps:
as §1

Another test deals with T9, SPDEF (Homo sapiens, UniProt O95238 1-335).
T9 sequence: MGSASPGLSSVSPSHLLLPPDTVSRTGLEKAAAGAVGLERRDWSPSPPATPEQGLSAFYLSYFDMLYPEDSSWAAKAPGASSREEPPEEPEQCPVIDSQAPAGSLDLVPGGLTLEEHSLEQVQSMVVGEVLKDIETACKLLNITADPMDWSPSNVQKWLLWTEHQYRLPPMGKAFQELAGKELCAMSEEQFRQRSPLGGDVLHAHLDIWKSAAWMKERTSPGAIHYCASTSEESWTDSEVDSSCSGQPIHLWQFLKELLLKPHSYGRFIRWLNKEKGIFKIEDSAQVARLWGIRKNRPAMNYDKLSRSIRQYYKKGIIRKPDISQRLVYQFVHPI
Summed up: as §1

For the next test, the target named is T10, ERG (Homo sapiens, UniProt P11308 1-479).
T10 sequence: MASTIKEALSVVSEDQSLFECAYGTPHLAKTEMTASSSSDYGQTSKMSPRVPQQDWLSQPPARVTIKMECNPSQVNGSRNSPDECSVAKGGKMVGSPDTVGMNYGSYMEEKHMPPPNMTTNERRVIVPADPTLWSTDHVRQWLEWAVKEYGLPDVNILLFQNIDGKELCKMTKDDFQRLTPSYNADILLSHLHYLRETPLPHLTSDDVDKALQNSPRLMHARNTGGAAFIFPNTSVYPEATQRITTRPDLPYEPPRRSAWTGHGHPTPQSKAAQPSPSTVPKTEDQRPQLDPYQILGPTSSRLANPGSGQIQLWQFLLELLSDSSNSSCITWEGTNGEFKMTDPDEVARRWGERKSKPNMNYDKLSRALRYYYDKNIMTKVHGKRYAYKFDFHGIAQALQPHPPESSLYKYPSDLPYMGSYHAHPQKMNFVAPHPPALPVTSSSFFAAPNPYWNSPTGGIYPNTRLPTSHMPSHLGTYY
Summed up:
as §1

For a further test, the target named is ELF1 (Homo sapiens, UniProt P32519 1-619). Summed up:
as §1

The next test concerns the target ETV1 (Homo sapiens, UniProt P50549 1-477). An outline of the steps: as §1

SPIB, sequence (Q01892 whole entry): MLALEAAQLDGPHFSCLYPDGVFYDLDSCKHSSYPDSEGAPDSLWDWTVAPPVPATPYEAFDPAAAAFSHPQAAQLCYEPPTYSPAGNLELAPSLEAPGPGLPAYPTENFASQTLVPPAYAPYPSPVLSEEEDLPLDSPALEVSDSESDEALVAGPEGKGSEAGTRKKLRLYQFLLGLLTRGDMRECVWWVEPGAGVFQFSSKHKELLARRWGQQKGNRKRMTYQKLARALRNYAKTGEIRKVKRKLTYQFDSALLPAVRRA
ETV5, sequence (P41161 whole entry): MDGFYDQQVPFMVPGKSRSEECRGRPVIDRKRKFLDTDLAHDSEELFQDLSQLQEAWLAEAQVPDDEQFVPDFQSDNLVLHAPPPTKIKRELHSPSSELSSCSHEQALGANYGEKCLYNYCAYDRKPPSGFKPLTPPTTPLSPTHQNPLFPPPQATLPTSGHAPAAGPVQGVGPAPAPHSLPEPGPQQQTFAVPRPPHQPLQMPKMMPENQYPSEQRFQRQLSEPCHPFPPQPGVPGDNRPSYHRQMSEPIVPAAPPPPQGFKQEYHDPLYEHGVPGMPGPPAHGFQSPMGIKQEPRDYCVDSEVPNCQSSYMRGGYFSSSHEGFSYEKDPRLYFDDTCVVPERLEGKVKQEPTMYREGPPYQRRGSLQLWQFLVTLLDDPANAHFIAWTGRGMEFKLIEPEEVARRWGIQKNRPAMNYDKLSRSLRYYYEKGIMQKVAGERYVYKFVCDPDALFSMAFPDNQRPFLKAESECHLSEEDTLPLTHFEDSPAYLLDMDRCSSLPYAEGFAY
ETV1, sequence (P50549 whole entry): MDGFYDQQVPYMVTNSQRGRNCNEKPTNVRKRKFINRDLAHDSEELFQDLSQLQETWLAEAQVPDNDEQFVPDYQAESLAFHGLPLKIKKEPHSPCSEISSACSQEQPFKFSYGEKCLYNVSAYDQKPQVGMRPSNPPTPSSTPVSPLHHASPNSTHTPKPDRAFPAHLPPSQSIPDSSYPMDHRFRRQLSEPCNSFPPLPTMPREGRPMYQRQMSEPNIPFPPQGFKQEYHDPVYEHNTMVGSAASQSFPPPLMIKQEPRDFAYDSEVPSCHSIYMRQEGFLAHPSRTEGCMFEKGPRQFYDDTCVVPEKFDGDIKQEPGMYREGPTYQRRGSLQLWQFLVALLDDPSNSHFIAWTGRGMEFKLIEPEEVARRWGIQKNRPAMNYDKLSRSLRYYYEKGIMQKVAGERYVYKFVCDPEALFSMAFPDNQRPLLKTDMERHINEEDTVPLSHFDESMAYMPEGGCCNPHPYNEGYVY
ELF1, sequence (P32519 whole entry): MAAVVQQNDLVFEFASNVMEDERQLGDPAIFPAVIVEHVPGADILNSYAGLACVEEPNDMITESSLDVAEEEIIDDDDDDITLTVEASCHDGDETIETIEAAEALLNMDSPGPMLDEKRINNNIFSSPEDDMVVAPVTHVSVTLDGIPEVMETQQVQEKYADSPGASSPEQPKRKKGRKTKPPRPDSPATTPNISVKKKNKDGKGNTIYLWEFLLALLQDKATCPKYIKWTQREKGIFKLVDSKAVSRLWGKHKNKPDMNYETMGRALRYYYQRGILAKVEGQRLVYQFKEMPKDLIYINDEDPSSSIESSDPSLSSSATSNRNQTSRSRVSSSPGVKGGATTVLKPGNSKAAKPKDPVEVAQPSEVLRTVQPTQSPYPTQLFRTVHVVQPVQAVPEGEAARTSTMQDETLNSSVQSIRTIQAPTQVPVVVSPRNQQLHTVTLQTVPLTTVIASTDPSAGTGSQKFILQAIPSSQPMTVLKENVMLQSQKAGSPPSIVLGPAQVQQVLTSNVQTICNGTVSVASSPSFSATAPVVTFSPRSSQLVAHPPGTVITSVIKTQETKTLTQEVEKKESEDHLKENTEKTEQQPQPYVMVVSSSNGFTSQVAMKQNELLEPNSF

On to CAGTTC, for which the binding signal in the test with ELK1 is 1.05 fold enrichment (6-mer frequency, TF over GST control); with EHF, 1.02 fold enrichment (6-mer frequency, TF over GST control); in the test with SPIB, 1.04 fold enrichment (6-mer frequency, TF over GST control); with ETV5, 1.04 fold enrichment (6-mer frequency, TF over GST control); with SPIC it was 1.17 fold enrichment (6-mer frequency, TF over GST control); with ELK4 it was 1.07 fold enrichment (6-mer frequency, TF over GST control). Moreover, the binding signal was 1.05 fold enrichment (6-mer frequency, TF over GST control) in the test with ETV3L and 1.13 fold enrichment (6-mer frequency, TF over GST control) in the test with ETV3.

Turning to CTGTAG, the binding signal with GABPA was 1.03 fold enrichment (6-mer frequency, TF over GST control); with ETV5 it was 1.02 fold enrichment (6-mer frequency, TF over GST control); in the test with SPIC it was 1.08 fold enrichment (6-mer frequency, TF over GST control); with ERF, 1.02 fold enrichment (6-mer frequency, TF over GST control); in the test with SPDEF, 1.03 fold enrichment (6-mer frequency, TF over GST control).

For the sequence ATCCGT, the binding signal is 1.04 fold enrichment (6-mer frequency, TF over GST control) with ERG; 1.1 fold enrichment (6-mer frequency, TF over GST control) in the test with SPIB; 1.05 fold enrichment (6-mer frequency, TF over GST control) with ETV5; 1 fold enrichment (6-mer frequency, TF over GST control) with SPIC; 1.41 fold enrichment (6-mer frequency, TF over GST control) with SPDEF; 1.04 fold enrichment (6-mer frequency, TF over GST control) in the test with ETV3.

In the case of GTACCA, the binding signal with ELK1 is 1.04 fold enrichment (6-mer frequency, TF over GST control); in the test with ELF1, 1.01 fold enrichment (6-mer frequency, TF over GST control); with SPIB, 1.02 fold enrichment (6-mer frequency, TF over GST control); with ETV5 it was 1.07 fold enrichment (6-mer frequency, TF over GST control); with ELK4, 1.09 fold enrichment (6-mer frequency, TF over GST control); with ETV1, 1 fold enrichment (6-mer frequency, TF over GST control). The binding signal is 1.04 fold enrichment (6-mer frequency, TF over GST control) with ERF and 1 fold enrichment (6-mer frequency, TF over GST control) with SPDEF.

The values are drawn from article PMC7862700, “An all-to-all approach to the identification of sequence-specific readers for epigenetic DNA modifications on cytosine”.
